# Autophagy HCS – autophagy modulators in MEF cells, primary screen, imaging, high-content, MEF GFP-LC3; calls only at 10 µM (by protocol); MEF GFP-LC3 puncta imaging; test concentration mostly 10 µM; 0.98% of 190,000 active;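 active means percentage of spot-positive cells more than 3 SD above its plate mean, without a fluorescence outlier flag or 80% toxicity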
# Insulin prom up – insulin promoter activators in MIN6 cells, imaging, high-content screening, mouse beta cells; MIN6 insulin promoter-GFP reporter; stronger effect = higher value; z-score at 5 µM; 0.3% of 190,000 active;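 active means z-score above 3 at 5 µM with at least 500 cells counted in the well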
# Insulin prom inh – inhibitors of insulin promoter-driven GFP, primary screen, imaging, TRM-6 cells (human fetal islet line), eGFP reporter, cell count. reporter expression induced with tamoxifen. inhibition, % at 2 µM. 0.9% of 130,000 active. AID 1273, 2008;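 active means inhibition above the mean plus 3 SD, with well images judged a real hit on visual review, cut at about 60% in these data, passing the limit was not always enough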
# bCat KO growth – primary screen for growth suppressors in beta-catenin knockout HCT116 cells (colon tumor, human). HCT116 beta-catenin knockout viability, CellTiter-Glo, 60 h; stronger effect = lower value. 1.5% of 140,000 active. viability, % at 10 µM;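 active means viability at or under a set limit, the compound median less 4 SD, cut at about 6% in these data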
# HCT116 PTEN-null – growth suppression of PTEN-null HCT116, primary screen, cell-based, CellTiter-Glo; 1.2% of 140,000 active; HCT116 PTEN-null viability, 60 h; stronger effect = lower value; AID 827, 2007; viability, % at 10 µM;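 active means viability at or below a set limit, 4 SD under the median of all tested compounds, cut at about 3.7% in these data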;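 further: PTEN knockout HCT116 line with beta catenin targeted HCT116 as companion control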
# Lmaj promast – Leishmania major promastigote growth inhibition, primary screen; Leishmania major promastigotes, resazurin fluorescence viability; inhibition, % at 10 µM; 9% of 200,000 active; AID 1063, 2008; in the data active means inhibition above about 50%;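 further: promastigotes grown with compound for 44 hours at 28 °C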
# Hits are given with their value; i = inactive; nt = not tested or not shown; + = active, no number. Shown are actives, neighbours in structure and some others; about 9.6% of the full set was active somewhere.
SMILES,Autophagy HCS,Insulin prom up,Insulin prom inh,bCat KO growth,HCT116 PTEN-null,Lmaj promast
Cc1ccc(C)c(NC(=S)NC2CC3CCC(C2)N3Cc2ccco2)c1 (configuration not stated),i,i,nt,i,i,i
Cc1c(/C=N\NC(=O)c2csc3ccccc23)cnn1C,i,nt,i,i,i,i
CCN1/C(=C/C(=O)c2ccco2)Sc2ccccc21,i,i,nt,i,i,i
CCOC(=O)c1c(C)[nH]c(C(=O)C(C)OC(=O)c2oc3ccccc3c2COC)c1C (configuration not stated),i,i,i,i,i,i
O=C(OCC(=O)N1CCCc2ccccc21)c1cncc(Br)c1,i,i,nt,i,i,i
Cc1cc2[nH]c(=O)c3ccccc3n2n1,i,i,83.3,i,i,i
Cc1ccc(NC(=O)Nc2cccc([N+](=O)[O-])c2)cc1F,i,i,nt,i,i,53
O=C(NCC1CCN(c2ccc(S(=O)(=O)N3CCOCC3)cc2)CC1)c1cccc(Cl)c1,i,nt,i,i,i,97
COc1ccc(S(=O)(=O)Nc2ccccn2)c(C)c1C,i,i,i,i,i,i
O=C(Nc1cccs1)Nc1c(F)c(F)c(F)c(F)c1F,i,i,i,i,i,55
O=c1c2c3c(sc2nc2n1CCCCC2)CCC3,i,i,i,i,i,55
COc1cccc(OCCn2cc(/C=N/NC(=O)c3ccncc3)c3ccccc32)c1,+,i,i,i,i,i
O=C1CCc2ccccc2N1,nt,i,nt,nt,nt,nt
Cc1nc(-c2ccc(Cl)cc2)sc1C(=O)O,i,i,i,nt,nt,i
Cc1ccccc1NC(=S)NCCc1ccccc1,i,i,i,i,i,i
CCOc1cc(C2C(C#N)=C(N)OC3=C2C(=O)CC(C)(C)C3)cc([N+](=O)[O-])c1O (configuration not stated),i,i,i,nt,nt,i
CCOC(=O)c1nnc(-c2cccs2)nc1NC(C)C,i,nt,i,i,i,i
CN(C(=O)COc1cc(=O)n(C)c2ccccc12)c1cccc(Cl)c1,i,i,nt,i,i,i
Cc1cccn2c(=O)c3cc(C(N)=S)c(=N)n(CCCOC(C)C)c3nc12,i,i,nt,i,i,87.1
CC(C)C(NC(=O)C12CC3CC(CC(C3)C1)C2)C(=O)N/N=C/C1=C(N2CCOCC2)C(=C\c2cccc([N+](=O)[O-])c2)/CC1 (configuration not stated),i,i,i,i,i,97
CC(C)(C)C1CCc2nc(NC(=O)Cc3cn4ccsc4n3)sc2C1 (configuration not stated),i,i,i,i,i,i
C#CCOc1c(Br)cc(/C=N\NC(=O)CN2CCOCC2)cc1OCC,i,i,i,i,i,i
Cc1ccc(C)c(S(=O)(=O)NCC(=O)NCc2ccco2)c1,i,i,i,i,i,i
O=C1CC(CC(=O)N/N=C/c2ccccc2[N+](=O)[O-])=NN1,i,i,i,i,i,i
CCc1ccc(NC(=O)N(C2CCCCC2)C(C)c2cccnc2)cc1 (configuration not stated),i,nt,i,i,i,90
SMILES,Autophagy HCS,Insulin prom up,Insulin prom inh,bCat KO growth,HCT116 PTEN-null,Lmaj promast
CCN1CCN(C(=O)CN(C)S(=O)(=O)c2ccc(OC)c(C)c2)CC1,i,nt,i,i,i,98
CCCn1c(CN2CCCCC2C)nc2c1c(=O)n(C)c(=O)n2C (configuration not stated),i,i,nt,i,i,i
CN1CCN(CC2(O)CCN(S(=O)(=O)c3ccc(Cl)cc3)CC2)CC1,i,i,i,nt,nt,100
Nc1c(C(=O)c2ccccc2)sc(Nc2ccccc2)c1S(=O)(=O)c1ccccc1,i,i,i,i,i,95
COC(=O)c1cc2c(-c3ccccc3)cc3ccccn3c-2c1C(=O)OC,i,nt,i,i,i,88
O=C1N/C(=N\N=C\c2ccc3ncccc3c2)SC1Cc1ccc(SC(F)F)cc1 (configuration not stated),i,nt,i,i,i,i
c1ccc2sc(Nc3nc4cc5c(cc4s3)OCO5)nc2c1,i,i,i,i,i,90
COc1ccc(C(=O)/C=C/C(=O)N(Cc2ccc3c(c2)OCO3)C(C(=O)NC2CCCCC2)c2ccncc2)c(O)c1 (configuration not stated),i,nt,i,i,i,54.8
CN1/C(=C\C(=O)C[n+]2ccc3ccccc3c2)C(C)(C)c2ccccc21,i,i,i,nt,nt,99.9
CC1CCCCN1C(=O)N[C@@H](Cc1ccccc1)C(=O)O (some centres not stated),i,i,i,i,i,51.0
CCOc1ccc(NC(=S)N(CCc2c(C)[nH]c3ccccc23)Cc2cccnc2)cc1,i,i,i,i,i,100
CCOC(=O)N1CCC(N2CCCC(C(=O)c3ccc4cc(OC)ccc4c3)C2)CC1 (configuration not stated),i,i,i,nt,nt,98
Cc1cc(-c2csc(NC(=O)c3ccc(C#N)cc3)n2)c(C)n1Cc1ccco1,i,i,i,i,i,51
COc1ccc(S(=O)(=O)N2CCC(C(=O)NCC3CCCO3)CC2)cc1OC (configuration not stated),i,i,nt,nt,nt,i
O=C1Nc2ccc(F)cc2C12Nc1ccccc1-c1nnc(SCc3ccccc3F)nc1O2 (configuration not stated),i,i,nt,i,i,i
O=C(CCCCCNC(=O)c1ccccc1)N/N=C/c1ccc(F)cc1,i,i,nt,nt,nt,i
N#C/C(=C/c1ccc(Oc2ccc([N+](=O)[O-])cn2)cc1)C(=O)N1CCOCC1,i,i,i,i,i,66
CCCCCOC(=O)Cc1c(C)nc(-c2ccccc2)[nH]c1=O,i,i,i,i,i,i
Cn1c(SCC(=O)N2CCc3ccccc3C2)nnc1-c1cccs1,i,i,i,i,i,78.4
O=C(COC(=O)c1c2c(nc3ccccc13)CCCC2)c1cccs1,i,nt,i,i,i,i
O=S1(=O)C=C(Sc2nc3ccccc3s2)c2ccccc21,+,i,nt,1.9,1.2,100
CC1CCCCC1NC(=O)C1CCN(S(=O)(=O)N2CCC3(CC2)OCCO3)CC1 (configuration not stated),i,i,i,i,i,i
CCOC(=O)C1CCN(Cc2cc(C(C)C)c(O)c(C(C)C)c2)CC1,i,i,i,nt,nt,58
COCCn1c(N)c(C(=O)Nc2sc3c(c2C(=O)OC)CCCC3)c2nc3ccccc3nc21,i,i,i,4.0,i,i
COc1ccc(-c2nnc(SCc3nnc(-c4ccc(Cl)cc4)o3)n2-c2ccccc2)cc1,i,i,i,i,i,89
CS(=O)(=O)N1CCN(c2ccc([N+](=O)[O-])c(NCc3ccccc3)c2)CC1,i,i,nt,i,i,i
CCOc1ccc(-n2c(-c3ccc(Cl)cc3)c[n+]3c2SCC3)cc1,i,i,nt,nt,nt,100
C=CCc1ccccc1OCC(CN1CCCCC1)OC(C)=O (configuration not stated),i,i,nt,i,i,65.4
CC(=O)Nc1ccc(NC(=O)C(Cc2ccccc2)NC(=O)C2CCCCC2)cc1 (configuration not stated),i,i,64.3,i,i,i

# High-throughput results from PubChem BioAssay.
